# Assay outcomes (PubChem)
# Anesthetic bind: qHTS Assay for Identification of Novel General Anesthetics | Ferritin light chain (Equus caballus), P02791 | apoferritin/1-aminoanthracene competitive binding, fluorescence | Potency, µM (top dose mostly 77.5 µM), hits mostly inhibitors | hit rate 0.074% among 350,000; also: nearly all actives have a fitted effect of over 20% in size
#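 10 uM apoferritin + 50% sat. 1-AMA, PBS; cpd 10 min RT; Ex380/Em535 endpoint; normalized to free probe vs complex; 4-param Hill fit; propofol titration as pos. ctrl.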
# ASM inhibitor: Inhibitors of Secretory Acid Sphingomyelinase (S-ASM): qHTS. hit rate 0.006% among 340,000. Potency, µM (highest dose often 57.5 µM), most hits filed as inhibitors. AID 504937, 2011. placental ASM, HMU-PC fluorogenic substrate, 60 min. Sphingomyelin phosphodiesterase (Homo sapiens), P17405
# Target sequence (P17405 47-631 limits assumed): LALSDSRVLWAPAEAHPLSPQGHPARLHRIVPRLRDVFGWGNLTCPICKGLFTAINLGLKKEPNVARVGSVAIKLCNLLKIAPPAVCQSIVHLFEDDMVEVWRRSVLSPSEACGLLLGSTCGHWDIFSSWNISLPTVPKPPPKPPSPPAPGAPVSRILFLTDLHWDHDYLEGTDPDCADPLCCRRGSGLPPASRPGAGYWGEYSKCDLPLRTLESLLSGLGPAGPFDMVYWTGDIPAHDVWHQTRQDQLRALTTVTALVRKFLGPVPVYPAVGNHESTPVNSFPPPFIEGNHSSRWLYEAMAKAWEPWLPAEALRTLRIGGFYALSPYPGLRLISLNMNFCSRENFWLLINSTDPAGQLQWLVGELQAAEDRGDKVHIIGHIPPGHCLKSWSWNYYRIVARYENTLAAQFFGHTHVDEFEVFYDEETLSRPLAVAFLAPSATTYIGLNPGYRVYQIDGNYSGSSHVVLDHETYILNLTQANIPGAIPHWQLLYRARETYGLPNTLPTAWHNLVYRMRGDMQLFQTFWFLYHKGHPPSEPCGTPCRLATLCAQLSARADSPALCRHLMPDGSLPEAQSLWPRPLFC
#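 Fluorescence read-out (Ex 386 nm, Em 447 nm) after stopping the reaction at pH 10. Enzyme: ASM from human placenta; substrate HMU-PC0, 9 uM final; 60 min, 37 °C. Compound preincubation 10 min, ambient temperature.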
# PTAP TSG101 blk: qHTS Assay for Iinhibitors of HIV-1 Budding by Blocking the Interaction of PTAP/TSG101; Potency, µM (series often up to 115 µM), actives largely listed as inhibitors; 340,000 tested, under 10 active; Fluorescence polarization, FITC-PTAP peptide / Tsg101 binding; active = well fitted inhibition curve with a large enough effect in the main read-out, with a control signal flat, not every such curve was filed as active; inconclusive = small, poorly fitted or top-dose-only effect, or effect the other way, or a change in a side signal; inactive = no such curve, though single readings can be large or run the other way
#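 Tsg101 binding domain (10 uM final) was mixed with compound and a FITC-labeled PTAP peptide (50 nM final) in HEPES pH 7.5 buffer with NaCl, Tween 20, EDTA and TCEP; fluorescence polarization was read after 20 min at r.t.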
# TSHR antagonist: Antagonists of the Thyroid Stimulating Hormone Receptor: HTS campaign; TSHR-expressing cells, TSH-stimulated cAMP HTRF, 2 h; hits give low values; AID 504810, 2011; Thyrotropin receptor (Homo sapiens), P16473; hit rate 0.2% among 330,000; activity change, negative = inhibition, % at 11.5 µM;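 active = activity change below a set negative limit, meaning inhibition stronger than a set level, cut at about -70% in these data; inconclusive = activity change between two set negative limits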
#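 Inhibition of cAMP made by TSHR-expressing cells under TSH stimulation (4nM final, EC80; 2 h, 37 deg C) is quantified with a one-step lysis HTRF kit, anti-cAMP cryptate versus cAMP-d2.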
# BRCA1 expr up: qHTS Assay to Identify Small Molecule Activators of BRCA1 Expression | MCF7-BRCA1-FFLuc reporter, luminescence, 48 h; response scale: scaled: vehicle 0%, 10 µM genistein 100% | AID 624202, 2012 | Potency, µM (highest dose often 46.1 µM), actives largely listed as activators | hit rate 1.1% among 380,000; also: nearly all actives have a fitted effect of over 80% in size
#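 Luminescence from a BRCA1-driven firefly luciferase in MCF7 cells was the read-out, taken 15 min after substrate addition following 48 h compound exposure at 37 °C. Data were normalized to a 10 microM genistein control and DMSO vehicle.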
# A number is an active result; . = inactive; ? = inconclusive; / = no result shown. The list is not random: actives were taken first. Their share in the collection is about 1.2%. Unless noted, calls follow the shape of the dose curve; as a rule, active = well fitted curve in the direction sought with a large enough effect; inconclusive = small, poorly fitted or top-dose-only effect, or another doubt; inactive = no such curve, though single readings can be large; an effect the other way counts as inactive or inconclusive.
SMILES,Anesthetic bind,ASM inhibitor,PTAP TSG101 blk,TSHR antagonist,BRCA1 expr up
CCOC(=O)c1sc(-c2ccccc2)nc1C,.,.,.,.,.
O=S(=O)(c1ccccc1)N1CCN(c2nc(-c3ccc(F)cc3)nc3cc(Cl)ccc23)CC1,/,/,/,/,.
O=C(CCSc1ccccc1)Nc1nc2c(s1)CCCC2,.,.,.,.,11.2µM
CCN1CCN(C(=O)c2cc3ccc(OC)cc3[nH]2)CC1,.,.,.,.,11µM
CCOc1ccc(NC(=O)CN(c2ccc(OC)cc2)S(C)(=O)=O)cc1,.,.,.,.,11.2µM
CN(C)c1ccc(NC(=O)CN2C(=O)c3ccccc3Sc3ccc(C(=O)N4CCCC4)cc32)cc1,.,/,/,/,/
c1ccc(-c2noc(CC3CCCCC3)n2)nc1,?,.,.,.,7.08µM
COC(=O)c1cc(-c2ccc(OC)cc2)n[nH]1,.,.,.,.,?
CCCN(CCC)c1ccc(/C=C/c2sc3ccccc3[n+]2CCCCI)cc1,/,/,/,/,.
Cn1c(=O)n(-c2ccc(C(C)(C)C#N)cc2)c2c3cc(-c4cnc5ccccc5c4)ccc3ncc21,/,/,/,/,.
COc1ccc(NC(=O)CSc2nnc(C3CCCCC3)o2)c(OC)c1,.,.,.,.,.
CCCC(=O)Oc1ccc2[nH]c(C(=O)c3cc4ccccc4[nH]3)cc2c1,/,/,/,/,.
COc1ccc2[nH]c(C(=O)Nc3ccc(C)c(F)c3)cc2c1,.,.,.,.,3.5µM
C[C@H](C(=O)OCO/N=[N+](\[O-])N1CCCC1)c1cccc2ccccc12,.,/,/,/,/
COc1ccc(CNc2nc3ccccc3s2)cc1OC,.,.,.,.,.
C(=C1c2ccccc2Oc2ccccc21)c1ccccc1,/,/,/,/,.
CC(=O)Nc1ccc2nc(SCC(=O)Nc3ccc(N4CCOCC4)c(Cl)c3)sc2c1,?,.,.,.,13µM
Cn1c(CN2CCCC2)nc2cc(NC(=O)Nc3ccccc3)ccc21,.,.,.,.,11µM
Cc1ccc(OCc2cc(C(=O)NCCc3cccnc3)no2)cc1C,?,.,.,.,11.2µM
COc1ccc(C2NN=C(c3ccc(C)cc3)S2)cc1 (stereo not given),.,.,.,.,1.78µM
COCCNC(=O)CSc1ccc(C)cc1,.,.,.,.,.
CCCN1CNc2c(c(=O)[nH]c(=S)n2CCc2ccc(C)cc2)C1,/,/,/,/,.
CN(C)/C=C1/Oc2c(ccc3ccccc23)C1=O,.,.,.,.,.
COc1cc2nc(N3CCCCC3)nc(NC(C)C)c2cc1OC,/,/,/,/,.
O=c1[nH]c(SCc2ccc(Cl)cc2)nc2ccsc12,.,.,.,.,4.5µM
SMILES,Anesthetic bind,ASM inhibitor,PTAP TSG101 blk,TSHR antagonist,BRCA1 expr up
COC(CNC(=O)c1cn(C)c2ccc(S(=O)(=O)N3CCOCC3)cc2c1=O)OC,.,.,.,-118,.
O=C(Nc1ccc(Cl)cc1)OCc1cncs1,?,.,.,.,11µM
Cc1nn(-c2ccc(Cl)nn2)c(=O)c2ccccc12,.,.,.,.,11.2µM
CSc1ccccc1OCc1cc(C(=O)N(C)Cc2ccc(C)o2)no1,.,.,.,.,11µM
Cc1ccc(Oc2cc(NC(=O)CCCn3nc([N+](=O)[O-])cc3C)cc([N+](=O)[O-])c2)cc1,.,.,.,-70,.
O=C(O)c1ccnc2c(O)cccc12,/,/,/,.,/
CC(=O)Nc1ccc(N=Nc2c(C)[nH]n(C(N)=S)c2=O)cc1,.,.,.,.,10µM
N/C(=N\OC(=O)c1ccco1)c1ccc(Br)cc1,.,.,.,.,2.5µM
Cc1cccc(NC(=O)c2ccc(NCC3CCCO3)c([N+](=O)[O-])c2)n1 (stereo not given),28µM,.,.,.,?
Nc1c(C(=O)Nc2ccc(Cl)cc2)oc2ccccc12,.,.,.,.,2.5µM
C[C@@H]1C(=O)N(S(=O)(=O)c2ccccc2[N+](=O)[O-])[C@H]1c1ccc(-c2ccccc2)cc1,.,/,/,/,/
O=C(Nc1ccc(Cl)cc1)OCc1ccccn1,.,.,.,.,3.5µM
COc1ccc(C(=O)N2N=C(c3ccccc3)CC2(O)C(F)(F)F)cc1 (stereo not given),?,.,.,.,.
N#Cc1c(-c2cccs2)nc(SCc2ccc(Cl)cc2)[nH]c1=O,?,.,.,?,.
